The campaign covered roughly 5,500 compounds. About 2,000 (36%) were called active. Another 18% or so got no clear call; they are omitted. Rule as the data show it: active = normalized growth mostly below about 0.91 (no sharp cut-off); inconclusive = no clear call, values can overlap the other calls; inactive = mostly above about 0.92. Some of the results follow.
Assay: chemical genetic growth profiling, strain panel (AID 1159580);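 also: tested at 20 µM; growth read once vehicle control cultures reached saturation at 30 °C; 1 = growth at the plate median or of vehicle wells; lower values mean less growth of the strain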
Conditions: growth OD
[1] = S. cerevisiae deletion strains, locus YAL013W, strain DEP1, hits give low values
[2] = S. cerevisiae deletion strains, locus YBR229C, strain ROT2, hits give low values
[3] = S. cerevisiae deletion strains, locus YCL061C, strain MRC1, hits give low values
[4] = S. cerevisiae deletion strains, locus YDL101C, strain DUN1, hits give low values
[5] = S. cerevisiae deletion strains, locus YDR150W, strain NUM1, hits give low values
[6] = S. cerevisiae deletion strains, locus YEL061C, strain CIN8, hits give low values
[7] = S. cerevisiae deletion strains, locus YGR078C, strain PAC10, hits give low values
[8] = S. cerevisiae deletion strains, locus YHR030C, strain SLT2, hits give low values
[9] = S. cerevisiae deletion strains, locus YHR087W, strain rtc3, hits give low values
[10] = S. cerevisiae deletion strains, locus YJR043C, strain POL32, hits give low values
[11] = S. cerevisiae deletion strains, locus YJR075W, strain HOC1, hits give low values
[12] = S. cerevisiae deletion strains, locus YLR039C, strain RIC1, hits give low values
[13] = S. cerevisiae deletion strains, locus YLR058C, strain SHM2 (second series), hits give low values
[14] = S. cerevisiae deletion strains, locus YLR085C, strain ARP6, hits give low values
[15] = S. cerevisiae deletion strains, locus YLR262C, strain YPT6, hits give low values
[16] = S. cerevisiae deletion strains, locus YML094W, strain GIM5, hits give low values
[17] = S. cerevisiae deletion strains, locus YMR219W, strain ESC1, hits give low values
[18] = S. cerevisiae deletion strains, locus YMR263W, strain SAP30, hits give low values
[19] = S. cerevisiae deletion strains, locus YNL153C, strain GIM3, hits give low values
[20] = S. cerevisiae deletion strains, locus YNL298W, strain CLA4 (second series), hits give low values
[21] = S. cerevisiae deletion strains, locus YNL322C, strain KRE1, hits give low values
[22] = S. cerevisiae deletion strains, locus YNR030W, strain Alg12, hits give low values
[23] = S. cerevisiae deletion strains, locus YPL055C, strain LGE1, hits give low values
[24] = S. cerevisiae deletion strains, locus YPL241C, strain CIN2, hits give low values
[25] = S. cerevisiae deletion strains, locus YPR135W, strain CTF4, hits give low values

Measured: normalized growth

Cc1nc(-c2nnc(Sc3ccc(C(F)(F)F)cc3[N+](=O)[O-])n2C)cs1
inactive: [1] 1.01 | [2] 1.01 | [3] 0.995 | [4] 1 | [5] 0.993 | [6] 0.998 | [7] 1.01 | [8] 0.965 | [9] 1.02 | [10] 1.01 | [11] 0.987 | [12] 0.965 | [13] 1.01 | [14] 1.14 | [15] 0.844 | [16] 1.01 | [17] 1 | [18] 1.02 | [19] 0.998 | [20] 1.01 | [21] 1 | [22] 1.01 | [23] 1.02 | [24] 1 | [25] 0.956

Cc1ccc(S(=O)(=O)n2c(Sc3ccc([N+](=O)[O-])cc3[N+](=O)[O-])nc3cc(C)ccc32)cc1
active: [8] 0.839 | S. cerevisiae deletion strains, locus YLR113W, strain HOG1, hits give low values 0.748
inactive: S. cerevisiae deletion strains, locus YAR019C, strain CDC15, hits give low values 0.996 | S. cerevisiae deletion strains, locus YBL105C, strain PKC1, hits give low values 0.972 | S. cerevisiae deletion strains, locus YBR135W, strain CKS1, hits give low values 0.983 | S. cerevisiae deletion strains, locus YBR136W, strain MEC1, hits give low values 0.986 | S. cerevisiae deletion strains, locus YBR160W, strain CDC28, hits give low values 0.986 | S. cerevisiae deletion strains, locus YDL017W, strain CDC7, hits give low values 0.986 | S. cerevisiae deletion strains, locus YDL028C, strain MPS1, hits give low values 0.992 | [4] 0.989 | S. cerevisiae deletion strains, locus YDL108W, strain KIN28, hits give low values 0.987 | S. cerevisiae deletion strains, locus YDL132W, strain cdc53, hits give low values 0.989 | S. cerevisiae deletion strains, locus YDL214C, strain PRR2, hits give low values 0.947 | S. cerevisiae deletion strains, locus YDR052C, strain DBF4, hits give low values 0.987 | S. cerevisiae deletion strains, locus YDR054C, strain cdc34, hits give low values 0.986 | S. cerevisiae deletion strains, locus YDR226W, strain ADK1, hits give low values 0.987 | S. cerevisiae deletion strains, locus YDR477W, strain SNF1, hits give low values 0.968 | S. cerevisiae deletion strains, locus YER123W, strain YCK3, hits give low values 0.92 | S. cerevisiae deletion strains, locus YER133W, strain GLC7, hits give low values 0.945 | S. cerevisiae deletion strains, locus YFL009W, strain cdc4, hits give low values 0.989 | S. cerevisiae deletion strains, locus YFL029C, strain CAK1, hits give low values 0.988 | S. cerevisiae deletion strains, locus YFR003C, strain YPI1, hits give low values 0.986 | S. cerevisiae deletion strains, locus YFR019W, strain FAB1, hits give low values 0.961 | S. cerevisiae deletion strains, locus YFR028C, strain CDC14, hits give low values 0.99 | S. cerevisiae deletion strains, locus YGR040W, strain KSS1, hits give low values 0.97 | S. cerevisiae deletion strains, locus YGR052W, strain FMP48, hits give low values 0.966 | S. cerevisiae deletion strains, locus YGR092W, strain DBF2, hits give low values 0.86 | S. cerevisiae deletion strains, locus YHR079C, strain IRE1, hits give low values 0.884 | S. cerevisiae deletion strains, locus YHR082C, strain KSP1, hits give low values 1.04 | S. cerevisiae deletion strains, locus YHR205W, strain SCH9, hits give low values 0.868 | S. cerevisiae deletion strains, locus YIL147C, strain SLN1, hits give low values 0.99 | S. cerevisiae deletion strains, locus YJL095W, strain BCK1, hits give low values 0.879 | S. cerevisiae deletion strains, locus YJL128C, strain PBS2, hits give low values 0.939 | S. cerevisiae deletion strains, locus YJL157C, strain FAR1, hits give low values 0.936 | S. cerevisiae deletion strains, locus YJR016C, strain ILV3, hits give low values 0.986 | S. cerevisiae deletion strains, locus YJR066W, strain TOR1 (second series), hits give low values 0.898 | S. cerevisiae deletion strains, locus YJR066W, strain TOR1, hits give low values 1 | S. cerevisiae deletion strains, locus YKL048C, strain ELM1, hits give low values 0.947 | S. cerevisiae deletion strains, locus YKL067W, strain YNK1, hits give low values 0.935 | S. cerevisiae deletion strains, locus YKL101W, strain HSL1, hits give low values 0.917 | S. cerevisiae deletion strains, locus YKL193C, strain SDS22, hits give low values 0.996 | S. cerevisiae deletion strains, locus YKL203C, strain TOR2, hits give low values 1 | S. cerevisiae deletion strains, locus YLR133W, strain CKI1, hits give low values 0.932 | S. cerevisiae deletion strains, locus YLR403W, strain SFP1, hits give low values 0.917 | S. cerevisiae deletion strains, locus YML070W, strain DAK1, hits give low values 0.926 | S. cerevisiae deletion strains, locus YMR001C, strain CDC5, hits give low values 0.987 | S. cerevisiae deletion strains, locus YMR205C, strain PFK2 (second series), hits give low values 0.947 | S. cerevisiae deletion strains, locus YMR277W, strain FCP1, hits give low values 0.988 | S. cerevisiae deletion strains, locus YNL006W, strain LST8, hits give low values 0.971 | S. cerevisiae deletion strains, locus YNL020C, strain ARK1, hits give low values 0.898 | S. cerevisiae deletion strains, locus YNL161W, strain CBK1, hits give low values 0.968 | S. cerevisiae deletion strains, locus YNL183C, strain NPR1, hits give low values 0.958 | S. cerevisiae deletion strains, locus YNL207W, strain RIO2, hits give low values 0.984 | S. cerevisiae deletion strains, locus YNL222W, strain SSU72, hits give low values 0.975 | S. cerevisiae deletion strains, locus YNL307C, strain MCK1 (second series), hits give low values 0.901 | S. cerevisiae deletion strains, locus YOL078W, strain AVO1, hits give low values 0.987 | S. cerevisiae deletion strains, locus YOL136C, strain PFK27, hits give low values 0.919 | S. cerevisiae deletion strains, locus YOR061W, strain CKA2, hits give low values 0.873 | S. cerevisiae deletion strains, locus YOR119C, strain RIO1, hits give low values 1.03 | S. cerevisiae deletion strains, locus YOR231W, strain MKK1, hits give low values 0.887 | S. cerevisiae deletion strains, locus YOR329C, strain SCD5, hits give low values 0.968 | S. cerevisiae deletion strains, locus YPL031C, strain PHO85, hits give low values 0.951 | S. cerevisiae deletion strains, locus YPL153C, strain RAD53, hits give low values 0.964 | S. cerevisiae deletion strains, locus YPL204W, strain HRR25, hits give low values 0.931 | S. cerevisiae deletion strains, locus YPL209C, strain IPL1, hits give low values 0.971 | S. cerevisiae deletion strains, locus YPL256C, strain CLN2, hits give low values 0.862 | S. cerevisiae deletion strains, locus YPR025C, strain CCL1, hits give low values 0.988 | S. cerevisiae deletion strains, locus YPR106W, strain ISR1, hits give low values 0.989 | S. cerevisiae deletion strains, locus YPR111W, strain DBF20, hits give low values 0.966 | S. cerevisiae deletion strains, strain NNK1, hits give low values 0.982 | S. cerevisiae deletion strains, strain TSCII, hits give low values 0.986

O=C(O)/C=C/C(=O)Nc1ccc(-n2nc(C(F)(F)F)cc2C(F)(F)F)cc1
inactive: [1] 0.987 | [2] 1 | [3] 1.01 | [4] 0.97 | S. cerevisiae deletion strains, locus YDL134C, strain PPH21, hits give low values 1.02 | [5] 0.992 | [6] 1.03 | [7] 1.01 | [8] 1.11 | [9] 0.995 | S. cerevisiae deletion strains, locus YJL187C, strain SWE1, hits give low values 1.01 | [10] 1 | [11] 1.08 | S. cerevisiae deletion strains, locus YKL190W, strain CNB1, hits give low values 1.02 | [12] 1.04 | [13] 1.02 | [14] 1.07 | [15] 1.03 | [16] 1.02 | [17] 1.01 | [18] 1.02 | S. cerevisiae deletion strains, locus YMR307W, strain GAS1, hits give low values 1.14 | S. cerevisiae deletion strains, locus YNL128W, strain TEP1, hits give low values 1.02 | [19] 0.989 | [20] 1.05 | [21] 1 | [22] 1.02 | S. cerevisiae deletion strains, locus YOL006C, strain TOP1, hits give low values 1.09 | [23] 1 | [24] 1.01 | [25] 1.06 | S. cerevisiae strains, strain wild type, hits give low values 1.02
